Results: PubChem BioAssay (NCATS)
Several values for one entry are separate records, joined by “and”; a condition that tells them apart may be missing. Equal entries are not always repeated. Inconclusive results are not listed. Activity calls are given as the source filed them. Unless noted, the call rests on the fitted dose curve; in most records, active means well fitted curve in the direction sought with a large enough effect; inconclusive means small, poorly fitted or top-dose-only effect, or another doubt; inactive means no such curve, though single readings can be large; an effect the other way counts as inactive or inconclusive.

Columns and labels:
[1] = Cell Viability - MRC5 (AID 434; calls by dose curve;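 further: potency means the concentration at half of the fitted maximal effect; cells exposed to compound for 40 hours at 37 °C; potency reflects cytotoxicity seen as loss of intracellular ATP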); details: MRC5 lung fibroblast viability, qHTS
Method in brief: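 ATP luminescence read-out (CellTiter-Glo, 20 min RT) after 40 hr, 37 °C compound exposure of 1500 MRC5 cells/well. Data normalized to DMSO (basal) and 100 uM tamoxifen (100% inhibition); AC50 from standard Hill equation.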

[2] = Cell Viability - Mesenchymal (AID 546); details: mesenchymal cells viability, qHTS; series mostly up to 91.7 µM;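 further: cells exposed to compound for 40 hours before reading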
Method in brief: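 Human renal mesenchymal cells (glomerulus-derived), 1000 cells/well, 5 hr 37 °C pre-incubation; compound 40 hr, 37 °C; CellTiter-Glo, 20 min RT; luminescence; AC50 via Hill equation.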

[3] = Cellular Toxicity (caspase-3) SHSY5Y (AID 657); details: SH-SY5Y caspase-3 activation, DMSO zero, 10 µM staurosporine = 100%; series mostly up to 91.7 µM
Method in brief: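 SH-SY5Y human neuroblastoma cells (1500/well) were treated with compounds for 16 h at 37 °C, then Caspase-Glo 3/7 luminescence was read after 1 h at room temperature. Data normalized to DMSO and 10 uM staurosporine; AC50 from Hill fits.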

[4] = Cellular Toxicity (caspase-3) MRC-5 (AID 659); details: MRC-5 cells, luminescence, normalized: DMSO 0%, 10 µM staurosporine 100%; series mostly up to 91.7 µM
Method in brief: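 MRC-5 fibroblasts, 1500/well; 16 h cpd, 37 °C; Caspase-Glo 3/7, 1 h RT; lumi read. Norm: DMSO = 0%, 10 uM staurosporine = 100%. Hill-fit AC50 from qHTS conc-response.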

[5] = Cellular Toxicity (caspase-3) Mesangial (AID 660); details: mesangial cells, normalized: DMSO 0%, 100 µM tamoxifen 100%; series mostly up to 91.7 µM;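 further: combined caspase 3 and 7 activity read by Caspase-Glo luminescence; cells exposed to compound for 16 h before the caspase read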
Method in brief: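 Caspase 3/7 activation measured by Caspase-Glo 3/7 luminescence (20 min, room temperature) following 16 h exposure of mesangial cells (1000/well); AC50 from Hill-equation fit, normalized to DMSO and 100 uM tamoxifen.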

[6] = Cellular Toxicity (caspase-3) SK-N-SH (AID 661); details: SK-N-SH caspase-3 activation, qHTS; series mostly up to 91.7 µM
Method in brief: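 Caspase 3/7 activation was read by luminogenic substrate cleavage after 16 hour treatment of SK-N-SH cells. Signal was scaled between DMSO and 10 uM staurosporine, and concentration-response data were fitted with the Hill equation for AC50.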

[7] = Cellular Toxicity (caspase-3) Hek293 (AID 664); details: HEK293 caspase-3 activation, DMSO = 0%, 100 µM tamoxifen = 100%; at 92.2 µM (top of the series);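 further: cells exposed to compound for 16 h at 37 °C before readout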
Method in brief: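 Concentration-response qHTS: caspase 3/7 activation measured by luminescent aminoluciferin substrate cleavage after 16 h compound exposure of Hek 293 cells. AC50 from Hill equation, with DMSO as basal and 100 uM tamoxifen as 100%.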

[8] = Cellular Toxicity (caspase-3) N2a (AID 665); details: N2a cells, luminescence, normalized: DMSO 0%, 10 µM staurosporine 100%; series mostly up to 92.2 µM;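 further: compound exposure lasted 16 h at 37 °C before readout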
Method in brief: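 Caspase-3/7 activation measured as luminescence from Caspase-Glo reagent (1 h, room temperature) after 16 h compound exposure of mouse N2a cells. AC50 values from Hill-equation concentration-response, scaled between DMSO and 10 uM staurosporine.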

[9] = Cell Viability - LYMP1-002 - Assay at 16 hr (AID 948); details: LYMP1-002 lymphoblastoid cell viability; series mostly up to 92.2 µM;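 further: 0% = DMSO alone and full effect = 92 µM tetraoctylammonium bromide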
Method in brief: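 Human lymphoblastoid cells (LYMP1-002), 2500/well, were preincubated 5 hr at 37 C, then exposed to compounds for 16 hr at 37 C in complete medium. Cellular ATP was read by CellTiter-Glo luminescence after 30 min at room temperature; AC50 from Hill fits.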

[10] = MultiTox-Fluor Cytotoxicity Assay - LYMP1-003 - Dead Cells (AID 961); details: LYMP1-003 lymphoblastoid cells, dead-cell protease fluorescence; series mostly up to 92.2 µM;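 further: 0% = DMSO and 100% = tetraoctylammonium bromide; nearly all actives have a fitted effect of over 70% in size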
Method in brief: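 Human lymphoblastoid LYMP1-003 cells (2500/well) were treated with compounds for 16 hr at 37 C in complete medium. Dead-cell protease release was read by bis-AAF-R110 fluorescence (Ex/Em 485/520). AC50 came from Hill fits, normalized to DMSO and 15 uM tetraoctylammonium bromide.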

[11] = MultiTox-Fluor Cytotoxicity Assay - LYMP1-003 - Live Cells (AID 962); details: LYMP1-003 lymphoblastoid cells, MultiTox-Fluor live-cell protease fluorescence; series mostly up to 92.2 µM;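 further: 0% = DMSO only and full loss = 92 µM tetraoctylammonium bromide; cytotoxic hits lower the live-cell protease signal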
Method in brief: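 Live-cell protease activity (GF-AFC substrate, 405/510 nm, 60 min at room temperature) after 16 h, 37 C compound exposure of human lymphoblastoid LYMP1-003 cells; concentration-response fitted to the Hill equation for AC50.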

[12] = Cell Viability - LYMP1-003 - Assay at 24 hr (AID 963); details: LYMP1-003 lymphoblastoid cell viability; series mostly up to 92.2 µM;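 further: plate controls were DMSO only for no effect and tetraoctylammonium bromide positive control for full effect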
Method in brief: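 Concentration-response qHTS: ATP loss measured by CellTiter-Glo luminescence after 24 h compound exposure at 37 C. Cells were LYMP1-003 human lymphoblastoid, 2500 per well. AC50 derived via standard Hill equation modeling.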

[13] = Cell Viability - LYMP2-004 (AID 966); details: LYMP2-004 lymphoblastoid cell viability, qHTS; series mostly up to 92.2 µM;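 further: plate controls were DMSO only for no effect and tetraoctylammonium bromide control for full effect; nearly all actives have a fitted effect of over 65% in size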
Method in brief: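 AC50 values come from Hill modelling of concentration-dependent loss of intracellular ATP, measured by CellTiter-Glo luminescence. Human LYMP2-004 lymphoblastoid cells (2500/well) were exposed to compound for 24 h at 37 C.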

[14] = Cell Viability - LYMP2-025 (AID 976); details: LYMP2-025 lymphoblastoid cell viability; series mostly up to 92.2 µM;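 further: plate controls were DMSO only for no effect and tetraoctylammonium bromide control for full effect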
Method in brief: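 Cytotoxicity read as loss of intracellular ATP (luciferase luminescence) after 24 h compound treatment at 37 C. Uses LYMP2-025 lymphoblastoid cells in 1536-well format; Hill-equation modelling gives AC50; tetraoctylammonium bromide as positive control.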

[15] = Cell Viability - LYMP2-007 (AID 979); details: LYMP2-007 lymphoblastoid cell viability; series mostly up to 92.2 µM;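 further: cells exposed to compound for 24 h before reading; 0% = DMSO only and the negative end = 92 µM tetraoctylammonium bromide; nearly all actives have a fitted effect of over 60% in size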
Method in brief: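 AC50 values come from Hill-equation fits of luminescent intracellular ATP (CellTiter-Glo, 30 min, room temperature) following 24 h compound exposure at 37 C. Cells: LYMP2-007 lymphoblastoid line, 2500 per well, in complete culture medium.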

[16] = Cell Viability - LYMP2-014 (AID 983); details: LYMP2-014 lymphoblastoid cells, viability qHTS; series mostly up to 92.2 µM;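 further: plate controls were DMSO only for no effect and 92 µM tetraoctylammonium bromide for full effect; nearly all actives have a fitted effect of over 50% in size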
Method in brief: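 Intracellular ATP loss, read by luciferase luminescence, measures acute cytotoxicity after 24 h compound exposure of lymphoblastoid LYMP2-014 cells (2500/well, 37 C). Concentration-response data fitted to the Hill equation for AC50.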

[17] = Cell Viability - LYMP2-024 (AID 988); details: LYMP2-024 lymphoblastoid cell viability; series mostly up to 92.2 µM;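 further: plate controls were DMSO only for no effect and 92 µM tetraoctylammonium bromide for full effect; nearly all actives have a fitted effect of over 60% in size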
Method in brief: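 Cytotoxicity was taken as a decrease in ATP (CellTiter-Glo luminescence) after 24 hr compound exposure at 37 C of LYMP2-024 lymphoblastoid cells, 2500 cells/well. Concentration-response data were fitted to the Hill equation to give AC50.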

[18] = target: Peroxisome proliferator-activated receptor alpha (Homo sapiens) (UniProt Q07869); assay: qHTS assay for small molecule agonists of the peroxisome proliferator-activated receptor alpha (PPARalpha) signaling pathway (AID 651778); details: PathHunter PPARalpha complementation, chemiluminescence, 6 h; active compounds read high; further: % of control where 0% means no effect
Chain of Peroxisome proliferator-activated receptor alpha (Homo sapiens) (Q07869 whole entry, looked up, the tested form may be a part): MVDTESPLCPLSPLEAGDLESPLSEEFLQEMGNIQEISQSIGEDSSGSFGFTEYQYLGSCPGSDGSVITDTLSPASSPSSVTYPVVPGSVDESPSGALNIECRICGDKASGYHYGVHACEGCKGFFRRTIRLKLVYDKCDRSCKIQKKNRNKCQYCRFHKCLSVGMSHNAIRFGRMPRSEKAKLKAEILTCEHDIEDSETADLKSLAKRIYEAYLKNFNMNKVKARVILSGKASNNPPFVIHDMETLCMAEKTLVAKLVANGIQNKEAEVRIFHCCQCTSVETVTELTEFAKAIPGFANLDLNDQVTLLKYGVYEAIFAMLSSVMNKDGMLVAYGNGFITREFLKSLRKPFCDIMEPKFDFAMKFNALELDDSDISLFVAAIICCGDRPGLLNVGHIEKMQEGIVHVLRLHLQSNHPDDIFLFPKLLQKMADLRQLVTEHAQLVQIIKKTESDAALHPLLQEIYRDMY
Method in brief: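 Enzyme-fragment complementation assay in which ligand-bound PPARalpha translocates and forms an active enzyme that generates chemiluminescence. Cells were plated overnight, exposed to compound for 6 hr at 37 C, and then given detection reagent for 60 min at room temperature.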

[19] = qHTS assay for small molecule agonists of the antioxidant response element (ARE) signaling pathway measured by Nrf2-dependant transcriptional activity - cell viability counter screen (AID 720653; active means well fitted curve in the direction sought with a large enough effect in the repeat runs; an effect the other way counts as inactive or inconclusive; further: on the % scale 0 is the no-effect control and ±100 the full control effect); details: ARE-bla HepG2 viability, CellTiter-Glo ATP luminescence, 16 h; active compounds read low
Method in brief: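 ARE-bla HepG2 cells treated with compounds for 16 h at 37C; this counter screen measures viability as intracellular ATP by CellTiter-Glo luminescence after 30 min at room temperature.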

[20] = qHTS assay for cell viability of the p53RE-bla HCT-116 cell line (AID 743292); details: p53RE-bla HCT-116 viability, ATP luminescence, 16 h; series mostly up to 95 µM; further: on the % scale 0 is the no-effect control and ±100 the full control effect; nearly all actives have a fitted effect of over 55% in size
Method in brief: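 After plating at 4,000 cells per well and a 5 h rest at 37 C, HCT-116 cells carrying p53RE-bla received test chemicals in DMSO. Sixteen hours later at 37 C, CellTiter-Glo was added and luminescence recorded following 30 min at room temperature.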

O=C(O)C(Cl)(Cl)Br
inactive: Potency [1] > 92 µM | Potency [2] | outcome [3] | outcome [4] | outcome [5] | Potency [6] | caspase-3 activation [7] 1.91% | outcome [8] | outcome [9] | Potency [10] | outcome [11] | outcome [12] | Potency [13] | Potency [14] | Potency [15] | Potency [16] | Potency [17] | max response [18] -5.37% | max response [19] -4.89% | Potency [20]

CNC(=O)O/N=C/C(C)(C)S(C)=O (stereo not given)
inactive: Potency [1] > 92 µM | Potency [2] | outcome [3] | outcome [4] | outcome [5] | Potency [6] | caspase-3 activation [7] -2.67% | outcome [8] | outcome [9] | Potency [10] | outcome [11] | outcome [12] | Potency [13] | Potency [14] | Potency [15] | Potency [16] | Potency [17] | max response [18] -3.1% and 0.659% | max response [19] 1.76% and 2.37% | Potency [20]

O=C(O)c1cc(Cl)ccc1Cl
inactive: Potency [1] > 92 µM | Potency [2] | outcome [3] | outcome [4] | outcome [5] | Potency [6] | caspase-3 activation [7] -1.49% | outcome [8] | outcome [9] | Potency [10] | outcome [11] | outcome [12] | Potency [13] | Potency [14] | Potency [15] | Potency [16] | Potency [17] | max response [18] 5.32% | max response [19] -0.443% | Potency [20]

CC(C)(Cl)Cl
inactive: Potency [1] > 92 µM | Potency [2] | outcome [3] | outcome [4] | outcome [5] | Potency [6] | caspase-3 activation [7] 0.825% | outcome [8] | outcome [9] | Potency [10] | outcome [11] | outcome [12] | Potency [13] | Potency [14] | Potency [15] | Potency [16] | Potency [17] | max response [18] -2.59% | max response [19] -1.91% | Potency [20]

CCCCOC(=O)c1ccccc1N
inactive: Potency [1] > 92 µM | Potency [2] | outcome [3] | outcome [4] | outcome [5] | Potency [6] | caspase-3 activation [7] 0.422% | outcome [8] | outcome [9] | Potency [10] | outcome [11] | outcome [12] | Potency [13] | Potency [14] | Potency [15] | Potency [16] | Potency [17] | max response [18] -4.62% | max response [19] 4.85% | Potency [20]

CN(C)c1ccccc1
inactive: Potency [1] > 92 µM | Potency [2] | outcome [3] | outcome [4] | outcome [5] | Potency [6] | caspase-3 activation [7] -0.669% | outcome [8] | outcome [9] | Potency [10] | outcome [11] | outcome [12] | Potency [13] | Potency [14] | Potency [15] | Potency [16] | Potency [17] | max response [18] -1.79% | max response [19] 12.1% | Potency [20]

Cl/C=C\Cl
inactive: Potency [1] > 92 µM | Potency [2] | outcome [3] | outcome [4] | outcome [5] | Potency [6] | caspase-3 activation [7] 0.708% | outcome [8] | outcome [9] | Potency [10] | outcome [11] | outcome [12] | Potency [13] | Potency [14] | Potency [15] | Potency [16] | Potency [17] | max response [18] -0.887% | max response [19] -3.68% | Potency [20]
